Most compounds without a hit are left out; they make up all but 0.38% or so of the library.
Rac1 act GTP bind: human Rac1 activated mutant GTP binding change; AID 764; GST-Rac1 activated beads, fluorescent GTP binding, flow cytometry; actives lie on both sides; 100% means binding = to untreated wells; percent activity (GTP binding), % at 10 µM; actives 0.11% (n = 190,000); P63000;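 active = GTP binding at least 20 percentage points away from the 100% baseline, in either direction, so actives lie on both sides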
Rac1 wt modul: modulators of human Rac1 wildtype GTP binding; P63000; GTP binding activity (% of control), % at 10 µM; actives 0.27% (n = 190,000); GST-Rac1 beads, fluorescent GTP binding, flow cytometry; actives lie on both sides; 0 = cold GTP competed, 100 = untreated;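 active = GTP binding activity at least 20 points away from the 100% control level, either lower or higher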
HRas wt GTP bind: changes GTP binding to wildtype human HRas; P01112; GST-Ras wt beads, Bodipy-FL-GTP binding, flow cytometry; actives lie on both sides; GTP binding activity, % at 10 µM; actives 0.14% (n = 190,000); AID 759;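 active = GTP binding activity at least 20% away from the 100% baseline, either lowered as inhibitor or raised as activator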;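 also: 0% = unlabeled GTP competition control and 100% = no-compound control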
Target sequence (P01112 whole entry, looked up): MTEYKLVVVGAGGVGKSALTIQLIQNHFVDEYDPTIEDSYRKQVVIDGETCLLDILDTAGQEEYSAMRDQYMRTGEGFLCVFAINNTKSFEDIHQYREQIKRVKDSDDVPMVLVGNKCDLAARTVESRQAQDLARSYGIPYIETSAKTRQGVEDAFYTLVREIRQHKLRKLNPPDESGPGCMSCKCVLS
Rab7 wt GTP bind: alters GTP binding to wildtype dog Rab7 | GST-Rab7 beads, fluorescent GTP binding, flow cytometry; actives lie on both sides; untreated = 100%, excess cold GTP = 0% | AID 758 | actives 0.055% (n = 190,000) | GTP binding activity (percent of control), % at 10 µM;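 active = fluorescent GTP binding to Rab7 beads changed by at least 20 points from the 100% baseline, either direction, mostly lower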;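 also: median green fluorescence of bound Bodipy-FL-GTP per Rab7 bead population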
Cdc42 wt GTP: human Cdc42 wildtype GTP binding change, either direction; AID 761; GST-Cdc42 beads, Bodipy-GTP binding, flow cytometry; actives lie on both sides; percent activity (GTP binding), % at 10 µM; actives 0.2% (n = 190,000); P60953;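 active = percent activity GTP binding at least 20 points away from the 100% baseline, either down as inhibitor or up as activator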;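 also: median bead fluorescence of bound Bodipy-FL-GTP at 100 nM; 0% = excess unlabeled GTP control and 100% = no compound control; below 100% means less GTP binding so inhibitor and above means activator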
Target sequence (P60953 whole entry, looked up): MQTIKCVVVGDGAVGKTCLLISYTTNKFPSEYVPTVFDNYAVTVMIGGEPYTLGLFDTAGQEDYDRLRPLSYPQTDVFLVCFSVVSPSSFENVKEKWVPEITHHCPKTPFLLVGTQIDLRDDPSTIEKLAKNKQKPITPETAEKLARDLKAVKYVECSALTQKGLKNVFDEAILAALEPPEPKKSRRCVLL
Rab2A wt mod: changes GTP binding to wildtype dog Rab2A, up or down. P61105. GST-Rab2 wt beads, Bodipy-GTP binding, flow cytometry. GTP binding activity, % at 10 µM. actives 0.19% (n = 190,000). AID 760;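 active = GTP binding activity at least 20 points away from 100%, either lowered or raised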;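 also: 0% = beads with excess unlabeled GTP and 100% = no-compound control corrected for plate trend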
Numbers without * were called inactive; [ ] = dose if it differs, or a comment.

SMILES	Rac1 act GTP bind	Rac1 wt modul	HRas wt GTP bind	Rab7 wt GTP bind	Cdc42 wt GTP	Rab2A wt mod
COc1ccc(OC)c(CNCCNC(=O)c2ccco2)c1	100	99	103	96	105	103
CCOc1ccc2nc(NC(=O)CSc3nc(-c4ccccc4)c(C#N)c(=O)[nH]3)sc2c1	78*	82	85	95	82	87
CC(C)(C)C(=O)N1CCC(O)(CS(=O)(=O)Cc2ccccc2)CC1	99	100	98	97	100	99
Clc1ccccc1-c1ccc(/C=N/Nc2nncc(-c3ccccc3)n2)o1	86	79*	91	97	84	85
O=C(Nc1cnn(C23CC4CC(CC(C4)C2)C3)c1)c1cnn2cccnc12	117	138*[activator]	123*[activator]	117	129*[activator]	121*[activator]
O=C(Nc1ccc2c(c1)Cc1ccccc1-2)c1cccnc1	93	96	93	97	95	93
Cc1ccc(S(=O)(=O)N2CCCCC2)cc1NC(=O)COC(=O)c1ccc(O)cc1	94	96	96	102	93	97
COc1cc(/C=C2\SC(=Nc3ccc(O)cc3)NC2=O)cc(OC)c1O	86	72*	84	96	79*	83
O=C(O)CCN1C(=O)/C(=C\c2ccc(-c3nc4ccccc4s3)o2)SC1=S	71*	67*	74*	74*	69*	66*
COc1ccc(CCNC(=O)NC2CCCCC2)cc1OC	95	96	96	96	97	97
O=C(Nc1ncc(Cc2cccc(C(F)(F)F)c2)s1)c1ccc(-c2cccc([N+](=O)[O-])c2)o1	92	96	91	96	98	94
CCN1C(=O)C2C(C1=O)N1C(c3cccs3)C3C(=O)N(CC)C(=O)C3N1C2c1cccs1 (stereo not drawn)	98	99	99	97	101	99
N#Cc1c(Nc2ccccc2)c(/C=N/NCCO)c[nH]c1=O	94	96	99	96	95	99
COc1ccc(OCC(=O)Nc2nonc2NC(=O)COc2ccc(OC)cc2)cc1	88	79*	85	95	84	82
O=C(c1nnsc1S(=O)(=O)c1ccc(Cl)cc1)N1CCOCC1	120*[activator]	106	102	107	105	106
O=C(C(Cl)Cl)N1c2ccccc2OCC1c1ccccc1 (stereo not drawn)	95	97	100	98	99	97
COc1ccc(C(CC(=O)O)NC(=O)c2cc3cc(Br)ccc3oc2=O)cc1OC (stereo not drawn)	76*	80	83	83	77*	76*
NC(=O)c1cc2nc(-c3ccco3)cc(C(F)(F)F)n2n1	81	68*	65*	92	64*	63*
Cc1noc(C)c1COc1ccc(C(=O)OCC(=O)NCc2ccccc2Cl)cc1	98	102	99	104	100	96
CCOC(=O)C1(CCc2ccccc2)CCN(C(=O)C(C)n2cncn2)CC1 (stereo not drawn)	96	98	99	103	99	99
CCOC(=O)c1sc(NC(=O)CSc2nnc(Cc3ccccc3)o2)c(C#N)c1C	76*	81	83	83	85	78*
Oc1ccc(/C=N/NC(=S)N/N=C/c2ccc(O)cc2)cc1	88	71*	87	94	82	85
Cc1cc(C)cc(OCC(=O)Nc2nonc2NC(=O)COc2cc(C)cc(C)c2)c1	95	97	94	95	96	95
Cc1ccc(-n2c(=O)cc(N3CCN(C(=O)c4ccco4)CC3)[nH]c2=O)cc1	105	121*[activator]	106	107	102	102
CCOc1ccccc1C(=O)NC(CO)C(=O)O (stereo not drawn)	97	102	103	104	102	101
SMILES	Rac1 act GTP bind	Rac1 wt modul	HRas wt GTP bind	Rab7 wt GTP bind	Cdc42 wt GTP	Rab2A wt mod
COc1cc(N=c2oc3c(C)ncc(CO)c3cc2C(N)=O)cc(OC)c1OC	83	64*	68*	91	68*	67*
Cc1ccc2c(c1)c1nnc(SCC(=O)Nc3cccc(Cl)c3C)nc1n2CC(=O)O	83	74*	82	89	82	83
CCN(CC)S(=O)(=O)c1ccc2c(c1)c(=O)c(C(=O)N1CCc3ccccc3C1)cn2C	109	132*[activator]	119	116	115	118
Cc1ccccc1OCCn1cc(/C(N)=N/O)c2ccccc21	92	90	93	95	89	90
COc1cccc(-c2cc(C(F)(F)F)c(C#N)c(=O)[nH]2)c1	77*	80	83	85	81	78*
O=C(COC(=O)c1cc2ccccc2o1)c1ccccc1	101	102	99	98	98	98
CC(=O)Nc1ccc(/C=C/c2ccc3c([N+](=O)[O-])cccc3n2)cc1	94	96	94	100	93	94
Cc1ccccc1NC(=O)C1CCCN1S(=O)(=O)c1cccc2cccnc12 (stereo not drawn)	111	128*[activator]	113	109	117	113
Cc1ccccc1-n1c(SCc2c(C)noc2C)nnc1-c1ccncc1	96	98	99	98	97	95
CCOc1cc(/C=C2\SC(=O)N=C2N)ccc1O	89	77*	86	90	87	80
CCOc1ccc(CCNc2ccc3nnc(-c4ccccc4)n3n2)cc1OCC	89	76*	74*	88	79*	76*
COc1ccc(/C=C2\N=C(SC)SC2=O)cc1OC	81	81	81	64*	82	77*
CN(C)c1cccc2c(/C=N/O)ccc(N(C)C)c12	93	94	95	96	95	98
FC(F)c1nc2ccccc2[nH]1	97	101	100	100	100	99
Cc1ccc(Sc2ncccc2C(=O)O)c(C)c1	127*[activator]	135*[activator]	123*[activator]	106	126*[activator]	124*[activator]
CC1(C)Cc2c(sc(NC(=O)c3ccc(Br)o3)c2C#N)CO1	118	167*[activator]	104	99	148*[activator]	112
O=C(COc1ccccc1-c1ccccc1)N/N=C/c1ccncc1	55*	55*	59*	58*	60*	61*
CCc1ccc(NS(=O)(=O)c2ccc3[nH]cc(C(=O)N4CCc5ccccc54)c(=O)c3c2)cc1	95	92	93	91	70*	93
Cc1csc(Sc2ccc(S(=O)(=O)N3CCCC3)cn2)n1	97	98	95	95	99	97
COC(=O)CP(=O)(c1ccccc1)c1ccccc1	95	94	97	93	97	94
CCCN1C(=O)/C(=C\C=C2/Sc3ccccc3N2CC)SC1=S	75*	69*	68*	77*	73*	74*
Cc1ccc(C(=O)COC(=O)c2ccc3c(c2)C(=O)N(c2cccc4ncccc24)C3=O)cc1	75*	71*	76*	84	77*	71*
